Results filed as inconclusive are left out. The source made the active and inactive calls. Unless noted, calls follow the shape of the dose curve; as a rule, active = well fitted curve in the direction sought with a large enough effect; inconclusive = small, poorly fitted or top-dose-only effect, or another doubt; inactive = no such curve, though single readings can be large; an effect the other way counts as inactive or inconclusive.
Tests used:
[1] = Inducers of the Endoplasmic Reticulum Stress Response (ERSR) in human glioma: Validation (AID 504836)
Method in brief: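 Stably transfected U87-MG glioma cells carrying a GRP78-based luciferase sensor; 16 h compound incubation. Luminescence end-point read 10 min after Bright-Glo addition at room temperature.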

[2] = qHTS for Inhibitors of the Functional Ribonucleoprotein Complex (vRNP) of Lassa (LASV) Arenavirus: LASV Primary Screen - GLuc reporter signal (AID 1347082; calls by dose curve; tested in HEK293 reporter line; also: series mostly up to about 57 µM; nearly all actives have a fitted effect of over 60% in size)
[3] = qHTS for Inhibitors of the Functional Ribonucleoprotein Complex (vRNP) of Lassa (LASV) Arenavirus: Viability assay - alamar blue signal for LASV Primary Screen (AID 1347083; calls by dose curve; tested in HEK293 reporter line; also: series mostly up to about 57 µM; nearly all actives have a fitted effect of over 80% in size)
[4] = qHTS for Inhibitors of the Functional Ribonucleoprotein Complex (vRNP) of Lymphocytic Choriomeningitis Arenaviruses (LCMV): Viability assay - alamar blue signal for LCMV Primary Screen (AID 1347085; calls by dose curve; tested in HEK293 reporter line; also: series mostly up to about 57 µM; nearly all actives have a fitted effect of over 80% in size)
[5] = molecular target: Nucleoprotein (Lymphocytic choriomeningitis virus (strain Armstrong)) (UniProt P09992); test: qHTS for Inhibitors of the Functional Ribonucleoprotein Complex (vRNP) of Lymphocytic Choriomeningitis Arenaviruses (LCMV): LCMV Primary Screen - GLuc reporter signal (AID 1347086; calls by dose curve; also: series mostly up to about 57 µM; nearly all actives have a fitted effect of over 70% in size)
[6] = molecular target: Alpha-galactosidase (Coffea arabica) (UniProt Q42656); test: Counterscreen for Glucocerebrosidase Inhibitors: qHTS Assay for Coffee Bean alpha-Galactosidase at pH 4.5 (AID 957); also: series mostly up to about 77 µM
Method in brief: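 Fluorogenic qHTS at pH 4.5 (citrate buffer with Tween-20): 2 nM enzyme, 80 uM 4-MU-alpha-galactoside substrate, compound titrated 0.7 nM to 77 uM, 20 min room temperature. Glycine/NaOH stop; 4-MU read Ex 365/Em 440; Hill-equation AC50 against no-enzyme and enzyme controls.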

[7] = molecular target: Alpha-galactosidase (Coffea arabica) (UniProt Q42656); test: Counterscreen for Glucocerebrosidase Inhibitors: qHTS Assay for Coffee Bean alpha-Galactosidase at pH 5.9 (AID 998)
Method in brief: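 Enzyme 2 nM + cpd (0.7 nM–77 uM titration) + 4-MU-alpha-Gal 80 uM, pH 5.9 citrate/Tween-20, RT 20 min, NaOH/glycine stop pH 10, fluor 365/440. Normalized to no-enzyme and full-activity controls; Hill-fit AC50.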

[8] = molecular target: Ubiquitin carboxyl-terminal hydrolase 1 (Homo sapiens) (UniProt O94782); test: Inhibitors of USP1/UAF1: Pilot qHTS (AID 504865);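 also: rhodamine fluorescence freed from ubiquitin-rhodamine substrate followed over time; top concentration of the series differs between compounds; nearly all actives have a fitted effect of over 35% in size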
Method in brief: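 1nM USP1/UAF1 + cpd, 15 min RT; start w/ Ub-Rho 150nM final; kinetic FL 480/540 nm, 6 reads q60 s. Buffer 50mM HEPES pH 7.8, 0.5mM EDTA, 1mM TCEP, 0.01% Tween-20, 0.1 mg/ml BSA.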

[9] = molecular target: Arylsulfatase A (Homo sapiens) (UniProt P15289); test: qHTS screen for enhancers of Arylsulfatase A (ASA1): LOPAC Validation Assay (AID 720538)
Method in brief: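 Read-out: fluorescence at Ex=525/Em=598 nm after 1N NaOH final stop. Patient fibroblasts carrying ASA-I179S had 48h compound exposure, then 14h room-temperature pNCS hydrolysis (0.5mM final) in lysis buffer. Signal increase = enhanced activity.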

Measured: Potency

Chain of Alpha-galactosidase (Coffea arabica) (Q42656 whole entry, looked up): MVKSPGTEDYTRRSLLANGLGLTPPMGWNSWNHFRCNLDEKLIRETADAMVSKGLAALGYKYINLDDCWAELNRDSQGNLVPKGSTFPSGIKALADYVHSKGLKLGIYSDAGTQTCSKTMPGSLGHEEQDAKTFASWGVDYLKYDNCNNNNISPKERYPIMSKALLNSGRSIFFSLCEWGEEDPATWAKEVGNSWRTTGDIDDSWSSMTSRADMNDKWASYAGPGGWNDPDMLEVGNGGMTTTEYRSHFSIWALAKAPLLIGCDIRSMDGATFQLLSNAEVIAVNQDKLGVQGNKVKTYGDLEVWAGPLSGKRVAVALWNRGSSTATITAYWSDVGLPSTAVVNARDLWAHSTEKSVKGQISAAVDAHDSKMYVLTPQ
Chain of Nucleoprotein (Lymphocytic choriomeningitis virus (strain Armstrong)) (P09992 whole entry, looked up): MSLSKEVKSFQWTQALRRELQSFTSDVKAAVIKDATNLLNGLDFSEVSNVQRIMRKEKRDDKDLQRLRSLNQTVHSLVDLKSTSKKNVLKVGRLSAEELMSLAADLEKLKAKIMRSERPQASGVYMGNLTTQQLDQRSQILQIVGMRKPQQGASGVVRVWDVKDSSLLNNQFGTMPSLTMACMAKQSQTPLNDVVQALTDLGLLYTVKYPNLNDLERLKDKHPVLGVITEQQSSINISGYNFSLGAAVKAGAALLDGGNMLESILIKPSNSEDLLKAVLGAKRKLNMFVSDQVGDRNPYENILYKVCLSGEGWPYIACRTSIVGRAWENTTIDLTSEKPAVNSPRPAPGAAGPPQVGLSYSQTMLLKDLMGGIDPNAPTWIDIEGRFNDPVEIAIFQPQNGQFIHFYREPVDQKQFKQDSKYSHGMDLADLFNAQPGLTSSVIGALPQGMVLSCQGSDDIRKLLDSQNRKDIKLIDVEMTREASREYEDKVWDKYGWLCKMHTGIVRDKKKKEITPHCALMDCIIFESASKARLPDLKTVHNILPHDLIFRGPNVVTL
Chain of Arylsulfatase A (Homo sapiens) (P15289 whole entry, looked up): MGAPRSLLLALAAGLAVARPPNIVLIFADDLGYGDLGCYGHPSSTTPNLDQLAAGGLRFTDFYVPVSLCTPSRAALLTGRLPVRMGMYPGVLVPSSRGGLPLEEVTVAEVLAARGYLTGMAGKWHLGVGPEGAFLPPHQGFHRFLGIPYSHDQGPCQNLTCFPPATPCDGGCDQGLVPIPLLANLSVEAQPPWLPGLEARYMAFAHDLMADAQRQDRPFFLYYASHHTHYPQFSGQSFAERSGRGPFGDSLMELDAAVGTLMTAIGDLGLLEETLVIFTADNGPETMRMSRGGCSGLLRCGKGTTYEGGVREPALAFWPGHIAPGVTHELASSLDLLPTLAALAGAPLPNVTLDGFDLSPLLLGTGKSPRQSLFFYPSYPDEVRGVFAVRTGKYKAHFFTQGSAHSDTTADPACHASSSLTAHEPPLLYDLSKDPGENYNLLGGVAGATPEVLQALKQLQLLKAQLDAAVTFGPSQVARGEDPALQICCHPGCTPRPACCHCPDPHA
Chain of Ubiquitin carboxyl-terminal hydrolase 1 (Homo sapiens) (O94782 whole entry, looked up): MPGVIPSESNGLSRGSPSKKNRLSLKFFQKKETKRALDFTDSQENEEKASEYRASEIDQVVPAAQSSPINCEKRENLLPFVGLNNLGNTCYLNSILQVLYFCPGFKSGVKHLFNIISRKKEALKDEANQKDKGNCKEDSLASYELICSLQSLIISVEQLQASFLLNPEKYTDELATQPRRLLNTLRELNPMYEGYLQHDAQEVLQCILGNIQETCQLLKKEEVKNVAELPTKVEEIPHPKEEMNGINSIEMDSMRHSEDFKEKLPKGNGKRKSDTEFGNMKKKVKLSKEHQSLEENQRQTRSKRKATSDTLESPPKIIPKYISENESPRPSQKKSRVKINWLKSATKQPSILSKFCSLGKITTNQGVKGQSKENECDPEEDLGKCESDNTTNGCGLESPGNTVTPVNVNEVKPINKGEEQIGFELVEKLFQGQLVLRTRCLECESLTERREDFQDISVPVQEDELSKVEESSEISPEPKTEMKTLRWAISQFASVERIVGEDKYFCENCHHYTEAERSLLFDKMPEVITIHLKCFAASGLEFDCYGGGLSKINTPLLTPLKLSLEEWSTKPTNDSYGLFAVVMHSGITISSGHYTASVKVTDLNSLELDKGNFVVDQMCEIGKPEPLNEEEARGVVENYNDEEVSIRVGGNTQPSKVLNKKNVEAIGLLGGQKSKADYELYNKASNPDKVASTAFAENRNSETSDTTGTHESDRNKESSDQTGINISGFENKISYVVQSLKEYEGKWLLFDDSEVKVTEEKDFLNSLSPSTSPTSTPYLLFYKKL

Nc1nc(Cl)nc2c1ncn2[C@@H]1O[C@H](CO)[C@@H](O)[C@H]1O
inactive: [1] | [2] | [3] | [4] | [5]

CC(O)C(O)[C@H]1CNc2nc(N)[nH]c(=O)c2N1 (some centres undefined)
inactive: [1] | [2] | [3] | [4] | [5]

Clc1ccc(N2CCN(Cc3cc4ccccn4n3)CC2)cc1
inactive: [1] | [2] | [3] | [4] | [5]

Cn1ncc(S(=O)(=O)Cc2ccccc2)c(Br)c1=O
inactive: [1] | [2] | [3] | [4] | [5]

NC(=S)c1ccc[n+]([C@@H]2O[C@@H](COP(=O)([O-])OP(=O)(O)OC[C@H]3O[C@@H](n4cnc5c(N)ncnc54)[C@H](OP(=O)(O)O)[C@@H]3O)C(O)C2O)c1 (some centres undefined)
inactive: [1] | [2] | [3] | [4] | [5]

CSc1nc(N)c2ncn([C@@H]3O[C@H](COP(=O)(O)OP(=O)(O)O)C(O)[C@H]3O)c2n1 (some centres undefined)
inactive: [1] | [2] | [3] | [4] | [5]

Cc1cccc(/C=C/c2ccccc2)n1
inactive: [1] | [2] | [3] | [4] | [5]

C=CC(C)=C[C@@]1(C)SC(=O)C(C)=C1O
inactive: [1] | [2] | [3] | [4] | [5]

Nc1ncnc2c1ncn2[C@@H]1O[C@H](COP(=O)(O)OP(=O)(O)OP(=O)(O)OP(=O)(O)OC[C@@H]2O[C@H](n3cnc4c(N)ncnc43)[C@@H](O)[C@H]2O)[C@@H](O)[C@H]1O
inactive: [1] | [2] | [3] | [4] | [5]

CC(C)[C@@H]1CC[C@@H](C)C[C@@H]1P(=O)(c1ccccc1)c1ccccc1
inactive: [1] | [2] | [3] | [4] | [5]

CCCCCCCCc1ccc(-c2ccc(C(=O)O)cc2)cc1
inactive: [1] | [2] | [3] | [4] | [5]

CC(C)Cn1c(=O)n(C)c(=O)c2[nH]cnc21
inactive: [6] | [7] | [1] | [2] | [3] | [4] | [5]

CN(CC[C@@H](Oc1ccc(C(F)(F)F)cc1)c1ccccc1)CC(=O)O
inactive: [1] | [2] | [3] | [4] | [5]

CN1C2CCCC1CC(NC(=O)c1nn(C)c3ccccc13)C2 (centres undefined)
inactive: [1] | [2] | [3] | [4] | [5]

Cc1cc(Cn2cnc3c2C[C@@H](C(=O)O)N(C(=O)C(c2ccccc2)c2ccccc2)C3)ccc1N
inactive: [1] | [2] | [3] | [4] | [5]

C[C@H]1CC2C3CCC4=CC(=O)C=C[C@]4(C)[C@@]3(Cl)[C@@H](O)C[C@]2(C)[C@@]1(O)C(=O)CO (some centres undefined)
inactive: [1] | [2] | [3] | [4] | [5]

CC1CC2C3CCC4=CC(=O)C=C[C@]4(C)[C@@]3(F)[C@@H](O)C[C@]2(C)[C@@]1(O)C(=O)CO (some centres undefined)
inactive: [1] | [2] | [3] | [4] | [5]

C=CC(=O)c1ccc(CCCCCC)cc1
inactive: [1] | [2] | [3] | [4] | [5]

CC(=O)O[C@H]1C[C@@H]2CC[C@@H]3[C@H](CC[C@@]4(C)[C@H]3C[C@H]([N+]3(C)CCCCC3)[C@@H]4OC(C)=O)[C@@]2(C)C[C@@H]1[N+]1(C)CCCCC1
inactive: [1] | [8] | [9] | [2] | [3] | [4] | [5]

CCCCCCC(=O)OC1CC(C)(C)NC(C)(C)C1
inactive: [1] | [9] | [2] | [3] | [4] | [5]

C=C1C[C@@]23CC[C@H]4[C@@](C)(CCC[C@@]4(C)C(=O)OC4OC(CO)C(O)C(O)C4O)[C@@H]2CC[C@]1(OC1OC(CO)C(O)C(O)C1OC1OC(CO)C(O)C(O)C1O)C3 (some centres undefined)
inactive: [1] | [2] | [3] | [4] | [5]

O=C(O)C1=CC(=C(c2ccc(O)c(C(=O)O)c2)c2ccc(O)c(C(=O)O)c2)C=CC1=O
inactive: [6] | [7] | [1] | [2] | [3] | [4] | [5]

O=C(O)CCC/C=C\C[C@@H]1[C@@H](/C=C/[C@H](O)C2Cc3ccccc3C2)[C@@H](F)C[C@@H]1O
inactive: [1] | [2] | [3] | [4] | [5]

Nc1nc(Nc2ccccc2)nc2c1ncn2[C@@H]1O[C@H](CO)[C@@H](O)[C@H]1O
inactive: [1] | [2] | [3] | [4] | [5]

C=C1C[C@@]23CC[C@H]4[C@@](C)(CCC[C@@]4(C)C(=O)O)[C@@H]2CC[C@]1(O)C3
inactive: [1] | [2] | [3] | [4] | [5]

CC(C)(C)[C@]1(O)CCN2C[C@H]3c4ccccc4CCc4cccc(c43)[C@@H]2C1
inactive: [1] | [2] | [3] | [4] | [5]

CC(=O)SC1CC2=CC(=O)CC[C@]2(C)C2CC[C@@]3(C)C(CC[C@@]34CCC(=O)O4)C12 (some centres undefined)
inactive: [1] | [2] | [3] | [4] | [5]

NC(=O)C1=CN(C2OC(COP(=O)(O)OP(=O)(O)OC[C@H]3O[C@@H](n4cnc5c(N)ncnc54)[C@H](OP(=O)(O)O)[C@@H]3O)C(O)C2O)C=CC1 (some centres undefined)
inactive: [1] | [2] | [3] | [4] | [5]

N[C@H](C(=O)O)[C@H]1C[C@@H]1C(=O)O
inactive: [1] | [2] | [3] | [4] | [5]

C[C@H](Cc1ccccc1)Nc1ncnc2c1ncn2[C@@H]1O[C@H](CO)[C@@H](O)[C@H]1O
inactive: [1] | [2] | [3] | [4] | [5]

OC[C@H]1O[C@@H](n2cnc3c(NC4CCCCC4)ncnc32)[C@H](O)[C@@H]1O
inactive: [1] | [2] | [3] | [4] | [5]

NCC1OC(O[C@H]2[C@H](O)[C@@H](OC3C(O)C(N)CC(N)C3OC3OC(CO)C(O)C(O)C3N)O[C@@H]2CO)C(N)C(O)C1O (some centres undefined)
inactive: [1] | [8] | [9] | [2] | [3] | [4] | [5]

COC(=O)C1=CO[C@@H](O)[C@@H]2C(CO)=CC[C@H]12
inactive: [1] | [2] | [3] | [4] | [5]
